Experimental data from PubChem BioAssay (EPA / NIEHS).
Activity calls are given as the source filed them. Rule for the calls: active = hit-call score of the fitted dose curve at least 0.9, where 1 is the maximum; inactive = score below 0.9.

Experiment: ATG_E_Box_CIS: Attagene CIS-FACTORIAL HepG2 Assay for human Enhancer Box (E-box) (AID 2282936)
Conditions: HepG2 E-box cis-reporter transcription, actives raise or lower the signal
Description: ATG_CIS is a cell-based, multiplexed-readout assay that uses HepG2, a human liver cell line, with measurements taken at 24 hours after chemical dosing in a 24-well plate.ATG_E_Box_CIS is one of 52 assay component(s) measured or calculated from the ATG_CIS assay. It is designed to make measurements of mRNA induction, a form of inducible reporter, as detected with fluorescence intensity signals by Reverse transcription polymerase chain reaction (RT-PCR) and Capillary electrophoresis technology.Data from the assay component ATG_E_Box_CIS was analyzed into 1 assay endpoint. This assay endpoint, ATG_E_Box_CIS, was analyzed with bidirectional fitting relative to DMSO as the negative control and baseline of activity. Using a type of inducible reporter, measures of mRNA for gain or loss-of-signal activity can be used to understand the reporter gene at the transcription factor-level as they relate to the gene USF1. Furthermore, this assay endpoint can be referred to as a primary readout, because this assay has produced multiple assay endpoints where this one serves a reporter gene function. To generalize the intended target to other relatable targets, this assay endpoint is annotated to the dna binding intended target family, where the subfamily is basic helix-loop-helix protein.
Human liver HepG2 cells are transiently transfected with multiple reporter transcription units (MRTUs) in 6-well plates using FuGene 6 reagent (Roche; 3 ml FuGene/1 mg DNA). The MRTU constructs are regulated by a cis-regulating element (promoter). […] A major difference between the CIS and TRANS system is that in CIS activities of endogenous TFs are measured, whereas the TRANS assay evaluates changes in activities of exogenous, chimeric NR-Gal4 proteins. […] At the end of 24 hour incubation, total RNA was isolated using TriZol reagent (Invitrogen). The isolated RNA is then reverse-transcribed using oligo(dT) primer and Mo-MLV reverse transcriptase (Invitrogen) with DNAse I (Ambion) treatment for 30 min. The one-tenth of the produced cDNA was amplified by PCR using Taq DNA polymerase (Invitrogen) and two reporter sequence-specific primers. The PCR products were fluorescently labeled by primer extension with 6-arboxyfluorescein (6-FAM) 5'-labeled reporter sequence-specific primer (2 min at 95 C, 20 s at 68 C and 10 min at 72 C) and these products were digested with 5U of HpaI (New England Biolabs) for 2h at 37 C. The fragments were purified using Qiaquick PCR columns (Qiagen), analyzed on an ABI 3130xL genetic analyzer (Applied Biosystems) with peak positions identified by using a set of X-rhodamine (ROX)-labeled MapMarker1000 molecular weight standards (BioVentures). The raw capillary electrophoresis data was processed using Attagraph software (Attagene).

SMILES	outcome	AC50
O=Cc1ccccc1S(=O)(=O)O	inactive	–
NCc1ccco1	inactive	–
CCCCC(CC)(CO)CO	inactive	–
CCOCCOCCOCC	inactive	–
O=[N+]([O-])c1cccc(Cl)c1	inactive	–
CCCCSCCCC	inactive	–
CC(=O)NCCO	inactive	–
O=C1OC(=O)c2c(Cl)c(Cl)c(Cl)c(Cl)c21	inactive	–
C[C@H](CCC(=O)NCC(=O)O)[C@H]1CC[C@H]2[C@@H]3[C@H](O)C[C@@H]4C[C@H](O)CC[C@]4(C)[C@H]3C[C@H](O)[C@]12C	inactive	–
CC(C)CC(C)CC(O)CC(C)C (stereo not given)	inactive	–
C/C=C(\C)C(=O)OCCc1ccccc1	inactive	–
Clc1ccc(C(c2ccccc2Cl)C(Cl)Cl)cc1 (stereo not given)	inactive	–
CC=Cc1ccc(OCC)c(O)c1	inactive	–
CC1=NN(c2ccc(S(=O)(=O)O)cc2)C(=O)C1	inactive	–
CCNCCO	inactive	–
C=C(CC(=O)O)C(=O)O	inactive	–
C[C@H]1C[C@@H](O)CC(C)(C)C1	inactive	–
OCCOCCN1CCN(C2=Nc3ccccc3Sc3ccccc32)CC1	inactive	–
Nc1ccc(Cl)c([N+](=O)[O-])c1	inactive	–
CCCCCCCCCC(=O)OC	inactive	–

SMILES	outcome	AC50
C[C@H]1O[C@@H](O[C@H]2[C@@H](O)C[C@H](O[C@H]3[C@@H](O)C[C@H](O[C@H]4CC[C@@]5(C)[C@H](CC[C@@H]6[C@@H]5C[C@@H](O)[C@]5(C)[C@@H](C7=CC(=O)OC7)CC[C@]65O)C4)O[C@@H]3C)O[C@@H]2C)C[C@H](O)[C@@H]1O	inactive	–
COC(=O)c1ccc(OC)cc1	inactive	–
CN(C)CCOc1ccc(/C(=C(/CCCl)c2ccccc2)c2ccccc2)cc1	inactive	–
O=C1OC2(c3ccccc31)c1ccc(O)c(Br)c1Oc1c2ccc(O)c1Br	inactive	–
CC(C)C[C@H](NC(=O)OCC1c2ccccc2-c2ccccc21)C(=O)O	inactive	–
CCOC(=O)COC(=O)c1cc(Oc2ccc(C(F)(F)F)cc2Cl)ccc1[N+](=O)[O-]	inactive	–
CCC(C)c1cc([N+](=O)[O-])cc([N+](=O)[O-])c1OC(=O)OC(C)C (stereo not given)	–	100 µM (active)
Cc1ncc([N+](=O)[O-])n1CCO	inactive	–
CC(=O)c1c(C)c([N+](=O)[O-])c(C(C)(C)C)c([N+](=O)[O-])c1C	inactive	–
CCc1ccc(O)cc1	inactive	–
C=C1CC[C@H](O)C/C1=C/C=C1\CCC[C@]2(C)[C@@H]([C@H](C)/C=C/[C@H](C)C(C)C)CC[C@@H]12	inactive	–
CCCCCC(C)=O	inactive	–
CCCCCCCCCCCCCCN(CCO)CCO	inactive	–
CCc1ncc(C)[nH]1	inactive	–
Cc1c(C2(c3cc(Br)c(O)c(Br)c3C)OS(=O)(=O)c3ccccc32)cc(Br)c(O)c1Br	inactive	–
CCOc1ccc(N=Nc2ccc(C=Cc3ccc(N=Nc4ccc(OCC)cc4)cc3S(=O)(=O)O)c(S(=O)(=O)O)c2)cc1	inactive	–
CC(C)(C)c1ccc(C(=O)O)cc1	inactive	–
C1CCCCC1	inactive	–
Nc1ccn([C@H]2CS[C@@H](CO)O2)c(=O)n1	inactive	–
C=C(C)CNCC	inactive	–
